Reference: PubChem BioAssay (NCATS)
Results filed as inconclusive are left out. Entries that show only a call come without a potency. The source made the active and inactive calls. The call rests on the fitted dose curve; in most records, active means well fitted inhibition curve with a large enough effect; inconclusive means small, poorly fitted or top-dose-only effect; inactive means flat fitted curve, though single readings scatter.

Each compound was assayed against Calcium and integrin-binding protein 1 (Homo sapiens) (UniProt Q99828) (assay: Primary qHTS for Identification of Calcium Integrin Binding Protein 1 (CIB1) Competitor (AID 1508620;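 further: GST tagged CIB1 binding a fluorescein labelled alphaIIb integrin peptide tracer; top concentration of the series differs between compounds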)). Conditions: CIB1-GST / FITC-alphaIIb peptide fluorescence polarization; series mostly up to 114 µM.
Sequence of Calcium and integrin-binding protein 1 (Homo sapiens) (Q99828 whole entry, looked up): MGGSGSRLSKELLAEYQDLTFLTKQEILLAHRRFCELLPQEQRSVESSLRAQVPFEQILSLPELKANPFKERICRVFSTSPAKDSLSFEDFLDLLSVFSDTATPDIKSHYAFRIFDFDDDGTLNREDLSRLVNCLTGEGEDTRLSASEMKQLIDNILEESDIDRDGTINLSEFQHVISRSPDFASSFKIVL
How it was run: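 CIB1-GST (1 uM final) and compound incubated 15 min at room temperature before adding FITC-alphaIIb peptide tracer (100 nM final). Competition for binding read by fluorescence polarization (ex 480, em 540) after another 15 min at room temperature.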
For `O=C(O)c1ccc(-c2noc(-c3ccccc3F)n2)cc1`, the Potency was “inactive”. In the case of `O=C(Nc1ncc(Cc2ccc(C(F)(F)F)cc2)s1)c1ccco1`, the Potency is reported as “inactive”. For `COc1cccc(Cn2ncc3c4sc(Br)cc4n(C)c3c2=O)c1`, the Potency was “inactive”. With `COc1ccc(C(=O)OCC#CCSc2nnc(-c3cccc4ccccc34)o2)cc1` the Potency was “inactive”. `O=C(Nc1ccc(Cl)c(Cl)c1)Nc1ncc(-c2ccncc2)s1` was tested, and the Potency was “inactive”. For `CC(=O)Nn1c(C)nc2sc3c(c2c1=O)CCNC3`, the Potency was “inactive”. With `O=C(Cn1nc(-c2ccc(C(F)(F)F)cc2)ccc1=O)NCCc1ccccc1` the Potency was “inactive”. `COc1ccc(C(=O)N(Cc2ccccc2)Cc2cccs2)c(O)c1` was tested, and the Potency was “inactive”. In the case of `COc1ccc(-c2ccc3ncnc(NCc4cccs4)c3c2)cc1`, the Potency is reported as “inactive”. With `COc1cccc(CC(=O)Nc2nc(-c3ccc4c(c3)CCN4C(=O)c3ccccc3C)c(C)s2)c1` the Potency was “inactive”. With `Cc1ccc(OCCn2c(CCNC(=O)NC3CCCCC3)nc3ccccc32)cc1` the Potency was “inactive”. With `Cc1ccnc(NC(=S)N2CCN(c3ncc(C(F)(F)F)cc3Cl)CC2)c1` the Potency was “inactive”. `N#Cc1ccc(NC(=O)Nc2nnc(-c3ccncc3)s2)cc1` was tested, and the Potency was “inactive”. In the case of `Cc1cc(C)n2ncc(C(=O)Nc3ccc(Cl)c(Cl)c3)c2n1`, the Potency is reported as “inactive”. For `CCOc1ccc(C(=O)Nc2ccc(-c3nc4ccccc4o3)cc2)cc1[N+](=O)[O-]`, the Potency was “inactive”. For `Cc1nc(CNc2ncnc3ccc(-c4sc(C)nc4C)cc23)cs1`, the Potency was “inactive”. In the case of `Cc1csc(CNc2ncnc3ccc(-c4ccc(C(C)O)o4)cc23)n1` (stereo not given), the Potency is reported as “inactive”. For `COC(=O)c1c(NC(=O)COC(=O)c2ccc(Cl)cc2[N+](=O)[O-])sc2c1CCCCC2`, the Potency was “inactive”. `CSc1cnc(-c2ccccc2C(C)C)nc1NCc1ccc(-c2cccnc2)cc1` was tested, and the Potency was “inactive”. For `O=C(O)c1ccc2c(c1)C(=O)N([C@H](Cc1ccc(O)c(O)c1)C(=O)O)C2=O`, the Potency was “inactive”. `O=[N+]([O-])c1ccccc1S(=O)(=O)Nc1cccc2cccnc12` was tested, and the Potency was “inactive”. For `Fc1ccc(-c2nnc(CCCCSc3nnc(-c4cccc5ccccc45)o3)o2)cc1`, the Potency was “inactive”. In the case of `O=S1(=O)N=C(Oc2cccc3ccccc23)c2ccccc21`, the Potency is reported as “inactive”. For `CC(=O)Nc1sc2c(c1C(=O)O)CCNC2`, the Potency was “inactive”. In the case of `FC(F)(F)c1cc(-c2ccc(CNc3nc(-c4ccncc4)nc4ccccc34)cc2)ccn1`, the Potency is reported as “inactive”. For `CC(=O)Nc1sc2c(c1-c1ccc(F)cc1)CCNC2`, the Potency was “inactive”. In the case of `COc1ccc(C2Nc3ccccc3C(=O)N2Cc2ccc(CNC(=O)CO)cc2)cc1COc1ccc(NC(C)=O)cc1` (stereo not given), the Potency is reported as “inactive”. With `N#Cc1nc(Nc2cccc(Cl)c2)nc(NC2CCCC2)n1` the Potency was “inactive”. With `O=C(O)c1ccc(CSc2nnc(-c3cccc([S+](=O)([O-])N4CCCC4)c3)n2-c2ccccc2)cc1` the Potency was “inactive”. For `O=C1Nc2ccccc2/C1=C/c1cc(Cl)c(O)c(Cl)c1`, the Potency was “inactive”. `N#Cc1cc(NC(=O)Nc2nnc(-c3ccncc3)s2)ccc1-c1ccc[nH]1` was tested, and the Potency was “inactive”. `NC(=O)C1CCN(c2nc(-c3cccc(C(F)(F)F)c3)cs2)CC1` was tested, and the Potency was “inactive”. With `Cc1nnc(-c2cnn(C)c2N)n1CCCc1ccccn1` the Potency was “inactive”. For `O=c1c2ccc(C(F)(F)F)cc2nc2sc(Nc3ccc4c(c3)CCC4)nn12`, the Potency was “inactive”. In the case of `COc1cccc(C(=O)NC2CCN(C#N)CC2)c1`, the Potency is reported as “inactive”. For `CNC(=O)C1=C(C)NC(Nc2nc3ccccc3o2)=NC1c1[nH]ncc1Cl` (stereo not given), the Potency was “inactive”. With `COc1ccc(C2Nc3ccc(Cl)cc3C(=O)N2Cc2ccccc2)cc1COc1ccc(NC(C)=O)cc1` (stereo not given) the Potency was “inactive”. `Cc1cc(C)nc(NC(=S)N2CCN(c3ccc(N4CCCC4)nn3)CC2)c1` was tested, and the Potency was “inactive”. In the case of `CCOc1ccc(CNc2ccc(-c3nc4ccccc4[nH]3)cc2)cc1`, the Potency is reported as “inactive”. With `O=C(Nc1ccc2ccccc2c1)Nc1nnc(-c2ccc(F)cc2)s1` the Potency was “inactive”.
